The source of these data is PubChem BioAssay AID602192 (The Scripps Research Institute Molecular Screening Center, 2012).

Out of some 2,400 compounds screened, about 750 (31%) were called active. Not all results are given here. Values without a mark were called inactive.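 How the source made its calls: active means mean activation across replicates above the hit cutoff set in the earlier primary screen (cut at about 8% in these data); inactive means the rest.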

Melanocortin receptor 4 (Homo sapiens), sequence (P32245 whole entry, looked up): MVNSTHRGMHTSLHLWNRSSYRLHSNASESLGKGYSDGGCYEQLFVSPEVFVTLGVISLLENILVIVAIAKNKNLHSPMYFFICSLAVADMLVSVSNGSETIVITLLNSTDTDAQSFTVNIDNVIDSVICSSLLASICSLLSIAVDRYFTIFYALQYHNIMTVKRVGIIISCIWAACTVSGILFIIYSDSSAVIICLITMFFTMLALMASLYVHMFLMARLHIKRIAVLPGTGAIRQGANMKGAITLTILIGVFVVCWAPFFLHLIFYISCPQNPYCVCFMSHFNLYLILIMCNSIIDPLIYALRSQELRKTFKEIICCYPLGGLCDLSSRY

The assay has as its target Melanocortin receptor 4 (Homo sapiens) (UniProt P32245). Put plainly: MC4R beta-arrestin agonists, retest, confirmation, cell-based, luminescence, U2OS (AID 602192). Conditions: U2OS MC4R beta-arrestin recruitment, at 8.9 µM, stronger effect = higher value, scaled DMSO 0%, Melanotan II 100%. In general terms: Activated receptors often draw arrestin, which recruitment assays turn into a signal.
As to `O=C1N/C(=C/c2cccn2-c2ccccc2)C(=O)N1c1cccc(Cl)c1`, the activation was 13.2% (active). As for `COC(=O)c1sccc1NC(=O)c1cc(OC)c(OC)c(OC)c1`, the figure is 3.33%. Take `COc1cc(/C=C(\C#N)C(=O)Nc2ccc3ccccc3c2)c([N+](=O)[O-])cc1OC`: the activation is 5.51%. For the compound `Cc1ccc(-n2nc3cc(Cl)c(NC(=O)c4ccco4)cc3n2)cc1`, the activation was 0.27%. As for `N#CCC(=O)N/N=C/c1cn(Cc2ccc3ccccc3c2)c2ccccc12`, the figure is 2.4%; as for `Clc1ccccc1Nc1nc(NCc2cccs2)nc2ccsc12`, 2.53%; as for `Cc1ccc(-c2csc(NC(=O)Cn3[nH]c(=O)c4ccccc4c3=O)n2)cc1`, 2.98%.

On to `CCN1CCN(CCNC(=O)c2ccc(/C=C3/Sc4ccccc4N(Cc4cccc(C)c4)C3=O)cc2)CC1`, for which the activation is 9.47% (active). As for `Fc1ccccc1/C=N/Nc1cc(N2CCCCC2)ncn1`, the activation was -2.37%. Next, `COc1cc(/C=C2\Oc3ccc(C#Cc4ccc(O)cc4)cc3C2=O)cc(OC)c1`: 17.7% (active); `CC(=O)Nc1cc(-c2ccccc2F)cn2c(-c3cccc(C(F)(F)F)c3)cnc12`: 19% (active); `CCOC(=O)c1c(-c2ccccc2)oc2cc(Br)c(O)c(C=O)c12`: 12.2% (active). As for `CCc1ccc2c(c1)cc(CN(C(=S)Nc1ccccc1Cl)C1CC1)c1nnnn12`, the activation is 0.41%.

For `CCN1C[C@@H]2[C@@H]3C(=O)N(Cc4ccccc4)C(=O)[C@@H]3[C@](Cc3ccccc3)(C(=O)OC)N2C1=NC1CCCCC1`, the activation was 17% (active).

As for `Cc1ccc(Nc2nnc(SCc3ccccc3)s2)cc1`, the activation is 9.35% (active). As for `Cc1ccc(-n2cc3ccc([N+](=O)[O-])cc3n2)cc1`, the figure is 5.74%; as for `Cc1ccc(CCC(=O)Nc2ncc(Cc3cc(Cl)ccc3Cl)s2)o1`, 15.2% (active); as for `COc1ccc(CC(N)c2csc(NC(=O)NC(c3ccccc3)c3ccccc3)n2)cc1` (configuration not stated), 17.4% (active). As for `COC(=O)c1sccc1NC(=O)CCC1CCCC1`, the figure is 0.35%; as for `CCOC(=O)c1nn(-c2ccccc2F)c2nc(Nc3ccccc3)cc(=O)n12`, 2.15%. On to `COc1ccc(C(N)c2csc(NC(=O)Nc3cccc(C(F)(F)F)c3)n2)cc1` (configuration not stated), for which the activation is 11.5% (active). Regarding `O=C(OC12CC3CC(CC(C3)C1)C2)c1ccc(NCc2cc(O)ccc2O)cc1`, the activation is 5.55%. As for `COc1ccc(S(=O)(=O)N2CCC(C(=O)OCC(=O)c3ccccc3)CC2)cc1[N+](=O)[O-]`, the figure is 5.6%; as for `COc1ccc(Cn2c(C)c(C)c(C#N)c2NC(=O)Nc2ccc(F)cc2)cc1`, 2.83%; as for `O=C(CSc1ccccc1)Nc1nnc(/C=C/c2ccccc2)s1`, 32.6% (active). Next, `COc1ccccc1NC(=O)Nc1nnc(Cc2ccc(F)cc2)s1`: 4.89%; `COc1ccc(Cc2nnc(NC(=O)c3ccc(OC)cc3OC)s2)cc1`: -0.87%; `O=C(CCCN1C(=O)/C(=C\c2ccco2)SC1=S)Nc1cccc2ccccc12`: -0.83%.

With `COC(=O)c1nc2n(n1)C(c1ccc([N+](=O)[O-])cc1)C(C(=O)Nc1ccc(Cl)cc1)=C(C)N2` (configuration not stated), the activation is -3.03%.

Regarding `CC(=O)Nc1ccc(NC(=O)c2sc3nc4c(c(-c5ccc(C)cc5)c3c2N)CCC4)cc1`, the activation is 5.71%. As for `Cc1cc(/C=C(/C#N)C(=O)Nc2ccc(Cl)cc2)c(C)n1-c1cccnc1`, the figure is 0.76%; as for `Cc1ccc(-n2nc(C)c(/C=N/NC(=O)c3cccs3)c2Cl)cc1`, 12% (active); as for `CCCCNc1c(-c2cccc(Sc3ccc(OC)cc3)c2)nc2ccccn12`, 5.36%. As for `O=C(NCCc1c[nH]c2ccc(Cl)cc12)c1ccc([N+](=O)[O-])cc1`, the figure is 3.47%. As for `CC(=O)Nc1cc(-c2ccccc2N(C)C)cn2c(-c3ccc(F)c(Cl)c3)cnc12`, the figure is 26% (active). As for `COC(=O)c1c(C)[nH]c(C(=O)/C=C/c2ccc(Cl)cc2)c1C`, the activation is 2.58%.

Consider `CN(C)C(=O)c1cccc(-c2cnc3c(NC=O)cc(-c4ccc(F)cc4)cn23)c1`, for which the activation is 9.94% (active). As for `CCN1CCC2(CC1)N=C(c1ccc(F)cc1)C(=S)N2C(=O)c1ccc(C)cc1`, the figure is 6.69%.

For `O=C(CCCCCN1C(=O)c2cccc3cccc(c23)C1=O)NCc1ccco1`, the activation was 6.44%.

For the compound `CC(=O)c1cccc(-c2cnc3c(NC=O)cc(-c4ccc(N(C)C)cc4)cn23)c1`, the activation is 17.7% (active). For `O=C(/C=C/c1c(Cl)cccc1Cl)NCc1ccccc1`, the activation was -0.28%.

For `CN(C)CCCN(C(=O)c1ccc(S(=O)(=O)N2CCCCCC2)cc1)c1nc2ccc(Br)cc2s1`, the activation was 15.3% (active). Next, `O=C(CCCn1c(SCC(=O)c2ccc(F)cc2)nc2ccccc2c1=O)NCc1ccco1`: 4.27%.

Take `COc1ccc(Cl)cc1-n1c(C)cc(C(=O)OCC(=O)N2CC(=O)Nc3ccccc32)c1C`: the activation was 10.5% (active).

For the compound `COc1ccc2sc(-c3ccc(S(C)(=O)=O)cc3)c(C#Cc3cncn3C)c2c1`, the activation was 27.1% (active). With `CCCCCCCCCCOC(=O)Cn1c(COc2ccc(C)cc2)[n+](C)c2ccccc21`, the activation was 29.9% (active). As for `O=C(c1cc(-c2cccc(O)c2)on1)N1CCc2ccccc2C1`, the figure is -1.12%; as for `Cc1ccc(S(=O)(=O)NCCC(=O)Nc2ccc(C)c(Cl)c2)cc1C`, 3.25%. As for `CSc1nc2sc3c(c2c(=O)[nH]1)CCc1ccccc1-3`, the figure is 9.67% (active); as for `O=C(Nc1ccc2oc(-c3ccc4ccccc4c3)nc2c1)c1cccs1`, 3.96%.

In the case of `N#CC(=C1SC=CS1)c1nc(-c2ccccc2)cs1`, the activation is -2.79%. As for `Cn1c(=S)sc2ccc3ccccc3c21`, the figure is 2.83%; as for `Brc1ccc(-c2csc(N/N=C/c3cccnc3)n2)cc1`, -2.16%. Next, `CCC(=O)c1cc2c(cc1NC(=O)c1cccs1)OCCO2`: 6.01%. Next, `O=C(OCc1cn(-c2ccc(Cl)c(Cl)c2)nn1)c1ccccc1Cl`: -2.69%; `O=C(COC(=O)c1cccc(Br)c1)Nc1cccc2c1C(=O)c1ccccc1C2=O`: 8.85% (active); `Oc1ccccc1N1CCN(c2ncnc3sc(-c4ccccc4)cc23)CC1`: 3.16%.
